Bioassay records: PubChem, National Center for Advancing Translational Sciences (NCATS)
A selection: hits, their analogues and other compounds. The true share with any hit is near 10%.
Six1-Eya2 inh – qHTS Assay for Inhibitors of the Six1/Eya2 Interaction; AlphaScreen GST-Six1/His-Eya2 binding, biochemical; hits give low values; 360,000 compounds, 0.56% hits; AID 651725, 2012; Homeobox protein SIX1 (Homo sapiens) + Protein phosphatase EYA2 (Homo sapiens), …; activity change, % (no concentration beside the values); in the data active = activity change below about -65%; inconclusive = mostly about -30% to -63%; note: % is set by controls: 0 for no effect and ±100 for the full control effect
Target sequence (O00167 whole entry, looked up): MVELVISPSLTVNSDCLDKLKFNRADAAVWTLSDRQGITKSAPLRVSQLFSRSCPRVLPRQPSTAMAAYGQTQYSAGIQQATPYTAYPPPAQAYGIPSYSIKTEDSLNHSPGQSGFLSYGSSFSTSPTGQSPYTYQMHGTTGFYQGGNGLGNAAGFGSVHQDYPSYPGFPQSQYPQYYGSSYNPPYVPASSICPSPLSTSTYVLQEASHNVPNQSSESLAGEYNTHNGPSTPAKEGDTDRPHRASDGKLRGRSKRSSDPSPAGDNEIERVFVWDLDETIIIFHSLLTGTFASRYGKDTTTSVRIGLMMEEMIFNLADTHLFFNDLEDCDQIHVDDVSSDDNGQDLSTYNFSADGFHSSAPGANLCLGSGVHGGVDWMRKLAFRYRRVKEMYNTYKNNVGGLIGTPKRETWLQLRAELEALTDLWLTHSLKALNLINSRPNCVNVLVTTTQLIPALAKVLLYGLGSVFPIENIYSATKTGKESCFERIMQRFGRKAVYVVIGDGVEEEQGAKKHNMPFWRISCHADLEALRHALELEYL
Target sequence (Q15475 whole entry, looked up): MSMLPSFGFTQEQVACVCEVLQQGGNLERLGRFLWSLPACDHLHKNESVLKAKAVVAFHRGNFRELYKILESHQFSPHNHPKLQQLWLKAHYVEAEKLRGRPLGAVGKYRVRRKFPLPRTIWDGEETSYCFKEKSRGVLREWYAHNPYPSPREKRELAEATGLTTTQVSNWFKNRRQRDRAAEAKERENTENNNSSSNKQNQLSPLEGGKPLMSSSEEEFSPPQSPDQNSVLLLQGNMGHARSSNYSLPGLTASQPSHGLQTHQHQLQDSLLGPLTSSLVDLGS
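AlphaScreen with GST-Six1 and His-Eya2 (5X mix: 250 nM and 500 nM), glutathione donor and nickel acceptor beads; buffer 50 mM Tris pH 8.0, 300 mM NaCl, 1 mM TCEP; 1 h at 37 C in the dark.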
CtBP-E1A blk – qHTS Assay for Inhibitors of the CtBP/E1A Interaction. activity change, % (test concentration not listed). AID 651724, 2012. CtBP / adenovirus E1A interaction (AlphaScreen). AlphaScreen GST-E1A/His-CtBP binding, 1536-well; hits give low values. 340,000 compounds, 0.49% hits; in the data active = activity change below about -65%; inconclusive = mostly about -30% to -63%; note: % is set by controls: 0 for no effect and ±100 for the full control effect
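In 5 uL wells, 23 nL compound meets equimolar GST-E1A and His-CtBP (5X stock 125 nM each) for 2 h, 37 °C. Beads (5X, 50 ug/mL) then 1 h, 37 °C, dark.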
HP1b binding inh – HTS for Inhibitors of HP1-beta Chromodomain Interactions with Methylated Histone Tails | 390,000 compounds, 0.56% hits | Potency, µM (top dose mostly 114 µM), for inactives: at the top dose activity change, negative = inhibition, hits mostly inhibitors | AID 540317, 2011 | AlphaScreen HP1-beta / biotin-H3K9me3 peptide binding; note: potency is the fitted concentration of half-maximal effect; nearly all actives have a fitted effect of over 70% in size
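AlphaScreen: HP1-beta (50 nM) preformed 30 min with biotin-H3(1-18)K9me3 peptide (50 nM) in PBS pH 7.4, 0.01% Tween-20. Compound added for 30 min at RT, then streptavidin donor/nickel chelate acceptor beads (10 ug/mL) for 30 min.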
G9a inh – qHTS Assay for Inhibitors of Histone Lysine Methyltransferase G9a; G9a H3K9 monomethylation, AlphaScreen, 2 h; Histone-lysine N-methyltransferase EHMT2 (Homo sapiens), Q96KQ7; Potency, µM (titrated, usually from 102 µM), for inactives: top-dose activity, negative = inhibition, hits mostly inhibitors; AID 504332, 2011; 350,000 compounds, 8.8% hits; note: potency is the fitted concentration of half-maximal effect; % is set by controls: 0 for no effect and ±100 for the full control effect; nearly all actives have a fitted effect of over 75% in size
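Using a bead-based AlphaScreen, monomethylated H3K9 product from 2 h room-temperature reactions (G9a 20 nM, peptide 500 nM, SAM 20 uM) was detected with 0.5 ug/mL rabbit anti-H3K9me1 antibody.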
BAZ2B block – qHTS Assay for Inhibitors of BAZ2B; Bromodomain adjacent to zinc finger domain protein 2B (Homo sapiens), Q9UIF8; AlphaScreen BAZ2B-H3K14Ac peptide displacement; Potency, µM (titrated, usually from 114 µM), inactives show at the highest dose activity change, negative = inhibition, most hits filed as inhibitors; 360,000 compounds, 4.4% hits; AID 504333, 2011; note: potency is the fitted concentration of half-maximal effect; % is set by controls: 0 for no effect and ±100 for the full control effect; nearly all actives have a fitted effect of over 60% in size
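Complex of BAZ2B and biotin-H3K14Ac (50 nM apiece) forms over 30 min at RT, then faces library compounds up to 110 uM for another 30 min; AlphaScreen beads added, 20 min dark incubation, luminescence read.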
JMJD2A Tudor – qHTS Assay for Inhibitors of JMJD2A-Tudor Domain. Lysine-specific demethylase 4A (Homo sapiens), O75164. AlphaScreen JMJD2A-Tudor / H3K4me3 peptide binding. Potency, µM (highest dose often 114 µM), for inactives: top-dose activity change, negative = inhibition, hits mostly inhibitors. 390,000 compounds, 4.4% hits. AID 504339, 2011; note: potency is the fitted concentration of half-maximal effect; % is set by controls: 0 for no effect and ±100 for the full control effect; nearly all actives have a fitted effect of over 50% in size
An asterisk follows results filed as active; [ ] = remark or other dose. Unless noted, calls come from the whole dose curve; as a rule, active = well fitted inhibition curve with a large enough effect; inconclusive = small, poorly fitted or top-dose-only effect; inactive = no such curve, though single readings can be large or run the other way.

`Oc1ccc(/C=N/N(c2ccccc2)c2ccccc2)c(O)c1O` gave G9a inh 14µM* and BAZ2B block 25µM*.
Screening COc1ccc(C)cc1NC(=O)c1ccc2c(O)c(S(=O)(=O)c3ccccc3)c(=O)[nH]c2c1 returned Six1-Eya2 inh -5, CtBP-E1A blk -13, HP1b binding inh 0%, G9a inh 8%[59 µM], BAZ2B block -18% and JMJD2A Tudor -3%.
Screening COCc1nnc(NS(=O)(=O)c2ccc(OC)cc2)s1 returned Six1-Eya2 inh 9, HP1b binding inh 35% and JMJD2A Tudor -8%.
Screening Cc1cc(C)nc(NS(=O)(=O)c2ccc(NC(=O)Cc3ccccc3)cc2)n1 returned Six1-Eya2 inh 0, CtBP-E1A blk 1, HP1b binding inh -7%, G9a inh 3%, BAZ2B block 5% and JMJD2A Tudor -34%.
`CCCCc1ncc(CN2CCC(n3nccc3NC(=O)c3ccccc3OC)CC2)[nH]1` gave Six1-Eya2 inh -2, CtBP-E1A blk -3, HP1b binding inh 12%, G9a inh -5%, BAZ2B block inconclusive and JMJD2A Tudor inconclusive.
For COC(=O)c1c(N)n(-c2ccc(N3CCOCC3)cc2)c2nc3ccccc3nc12 the results were G9a inh 10µM* and BAZ2B block inconclusive.
Screening COc1cccc(NC(=O)CSc2nn3c(=O)c(C)nnc3s2)c1 returned Six1-Eya2 inh -77*, CtBP-E1A blk -99*, HP1b binding inh 71%, G9a inh 83%, BAZ2B block 6% and JMJD2A Tudor inconclusive.
For O=S(=O)(NCc1ccco1)c1ccc(Cl)nc1 the results were Six1-Eya2 inh 10, CtBP-E1A blk -24, HP1b binding inh 7%, G9a inh inconclusive, BAZ2B block -22% and JMJD2A Tudor -3%.
CC1=C(CC(=O)c2ccc(Cl)cc2)C(=O)c2ccccc2C1=O was read as Six1-Eya2 inh inconclusive, CtBP-E1A blk inconclusive, HP1b binding inh -53%, G9a inh inconclusive, BAZ2B block 32µM* and JMJD2A Tudor 32µM*.
For C/C(=N\NC(=S)Nc1ccc(C)cc1)c1cccc(N)c1 the results were Six1-Eya2 inh -9, CtBP-E1A blk -11, HP1b binding inh -25%, G9a inh 45µM*, BAZ2B block inconclusive and JMJD2A Tudor inconclusive.
`CC(=O)N1CCN(Cc2nc3cc(NC(=O)c4cccs4)ccc3n2C)CC1` gave Six1-Eya2 inh -2, CtBP-E1A blk -15, HP1b binding inh 24%, G9a inh 59%, BAZ2B block 8% and JMJD2A Tudor 4%.
Cc1ccc(OCc2n[nH]c(=S)n2Cc2ccccc2)cc1 was read as Six1-Eya2 inh -5, CtBP-E1A blk 0, HP1b binding inh 20%, G9a inh inconclusive, BAZ2B block -20% and JMJD2A Tudor -28%.
Screening Cc1ccc(C(CNS(=O)(=O)c2ccc(Cl)cc2)N2CCN(C)CC2)cc1 (stereo unspecified) returned Six1-Eya2 inh 2, CtBP-E1A blk 0, HP1b binding inh -5%, G9a inh -36%, BAZ2B block 5% and JMJD2A Tudor -21%.
`c1ccc(SCCN2CCc3ccccc3C2)cc1` gave Six1-Eya2 inh 15, HP1b binding inh -32%, G9a inh 40µM*, BAZ2B block 5% and JMJD2A Tudor 25µM*.
Cc1cc([N+](=O)[O-])nn1Cc1noc(C(=O)NCCc2ccccn2)n1 was read as Six1-Eya2 inh -1, CtBP-E1A blk -9, HP1b binding inh 36%, G9a inh -1%, BAZ2B block -2% and JMJD2A Tudor 15%.
C=CCOc1cccc(C2/C(=C(\O)c3ccc4c(c3)OCCO4)C(=O)C(=O)N2Cc2cccnc2)c1 (stereo unspecified) was read as Six1-Eya2 inh 0, CtBP-E1A blk 3, HP1b binding inh -2%, BAZ2B block 50µM* and JMJD2A Tudor inconclusive.
Screening O=S(=O)(N/N=C\c1cccnc1)c1ccccc1 returned Six1-Eya2 inh 11, CtBP-E1A blk 7, HP1b binding inh 30%, G9a inh 10µM*, BAZ2B block -1% and JMJD2A Tudor -18%.
`CC(=O)Nc1sc(N/N=C/c2ccc(O)cc2)nc1-c1ccc(C)cc1` gave Six1-Eya2 inh -14, CtBP-E1A blk -22, HP1b binding inh 40µM*, G9a inh 13µM*, BAZ2B block inconclusive and JMJD2A Tudor 45µM*.
`CCOC(=O)CSc1nnc(NC(=O)c2ccco2)s1` gave Six1-Eya2 inh 3, HP1b binding inh 19%, G9a inh 16%, BAZ2B block -17% and JMJD2A Tudor -7%.
Cc1csc(CNC(=O)CC2C(=O)NCCN2Cc2ccc(F)cc2Cl)n1 (stereo unspecified) was read as Six1-Eya2 inh -1, CtBP-E1A blk -2, HP1b binding inh 33%, G9a inh 55%, BAZ2B block 2% and JMJD2A Tudor -4%.
For CN1CCN(C(=S)NC(=O)c2cccc(S(=O)(=O)N(C)C)c2)CC1 the results were Six1-Eya2 inh 5, CtBP-E1A blk 6, HP1b binding inh -9%, G9a inh 14µM*, BAZ2B block -31% and JMJD2A Tudor -26%.
`COc1cccc2c1cc1c(=O)n(CC(=O)N3CCN(c4cccc(C(F)(F)F)c4)CC3)nc(C)n12` gave HP1b binding inh 18%, G9a inh 0%[59 µM], BAZ2B block -3% and JMJD2A Tudor -3%.
Screening CC1=NN(c2ccccc2)C(=O)/C1=C\c1ccc(Oc2ccc([N+](=O)[O-])cc2[N+](=O)[O-])cc1 returned Six1-Eya2 inh -8, CtBP-E1A blk 3, HP1b binding inh inconclusive, G9a inh 45µM*, BAZ2B block 40µM* and JMJD2A Tudor 40µM*.
O=C1C(c2ccccc2)SC(=Nc2ccccc2)N1S(=O)(=O)c1ccccc1 (stereo unspecified) was read as Six1-Eya2 inh 9, CtBP-E1A blk 1, HP1b binding inh inconclusive, G9a inh inconclusive, BAZ2B block inconclusive and JMJD2A Tudor -24%.
For O=C1CN(C(=O)COC(=O)CCCOc2ccccc2)c2ccccc2N1 the results were Six1-Eya2 inh 6, CtBP-E1A blk -14, HP1b binding inh 8%, G9a inh 65%, BAZ2B block -10% and JMJD2A Tudor -7%.
